Experimental data published in the supplement of paper PMC11732987, “Enantioselective OTUD7B fragment discovery through chemoproteomics screening and high-throughput optimisation” (Communications Chemistry, 2025).

Assays:
Assay in all cases: log2 ratio of Biotin-Ahx-Ub-VS probe labelling (fragment/DMSO); higher = less target engagement (more negative = stronger competition), active = hit call of the paper (q ≤ 0.05, log2 ratio ≤ -1)
Details in all cases: compound concentration: 200 uM; treatment time: 3 h
USP34 = USP34 (UniProt Q70CQ2)
Method in brief: (§1)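 HEK293T lysate (495 µg per sample, in Tris/CHAPS/IGEPAL buffer with protease inhibitors) was exposed in triplicate for 3 h to fragment at 200 µM or to vehicle, then to Biotin-Ahx-Ub-VS at 0.5 µM final for 1 h. Labelled DUBs were enriched on NeutrAvidin, digested with LysC and trypsin, and analysed by diaPASEF LC-MS/MS. Spectronaut label-free quantities were normalised to the global median, and values are average log2 ratios of fragment over vehicle from an unpaired t-test. Only proteins with ≥2 unique peptides were used.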

USP36 = biological target: T1, USP36 (UniProt Q9P275)
T1 sequence (whole entry): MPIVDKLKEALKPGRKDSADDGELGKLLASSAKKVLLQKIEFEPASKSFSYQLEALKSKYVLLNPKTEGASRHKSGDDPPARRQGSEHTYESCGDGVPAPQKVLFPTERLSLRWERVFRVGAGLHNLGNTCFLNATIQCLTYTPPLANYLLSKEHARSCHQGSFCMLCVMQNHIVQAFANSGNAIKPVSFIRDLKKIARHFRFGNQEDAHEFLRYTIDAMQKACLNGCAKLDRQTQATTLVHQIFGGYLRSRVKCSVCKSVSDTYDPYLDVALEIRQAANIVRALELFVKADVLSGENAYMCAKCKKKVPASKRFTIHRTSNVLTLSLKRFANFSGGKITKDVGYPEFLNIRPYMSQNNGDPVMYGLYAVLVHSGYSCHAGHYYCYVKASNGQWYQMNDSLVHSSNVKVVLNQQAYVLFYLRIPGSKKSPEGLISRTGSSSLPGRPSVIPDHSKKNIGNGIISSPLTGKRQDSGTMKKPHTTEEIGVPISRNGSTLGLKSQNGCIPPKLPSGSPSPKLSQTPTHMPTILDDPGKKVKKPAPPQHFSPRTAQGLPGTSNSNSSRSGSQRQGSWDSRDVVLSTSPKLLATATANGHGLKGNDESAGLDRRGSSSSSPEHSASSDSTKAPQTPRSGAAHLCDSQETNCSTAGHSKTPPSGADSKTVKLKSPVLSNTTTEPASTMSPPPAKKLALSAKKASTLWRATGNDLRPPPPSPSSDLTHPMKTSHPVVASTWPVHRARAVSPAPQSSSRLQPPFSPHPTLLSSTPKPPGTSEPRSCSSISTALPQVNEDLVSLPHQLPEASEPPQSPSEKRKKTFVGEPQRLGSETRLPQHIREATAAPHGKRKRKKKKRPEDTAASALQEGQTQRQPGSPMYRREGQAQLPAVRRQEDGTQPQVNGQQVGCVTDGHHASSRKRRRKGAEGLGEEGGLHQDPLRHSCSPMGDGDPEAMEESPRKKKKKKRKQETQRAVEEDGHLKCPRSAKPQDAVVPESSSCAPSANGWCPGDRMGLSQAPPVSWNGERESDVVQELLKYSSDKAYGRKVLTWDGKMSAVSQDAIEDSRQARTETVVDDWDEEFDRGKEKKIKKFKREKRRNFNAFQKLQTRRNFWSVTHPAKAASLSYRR
Method in brief: as §1

USP38 = biological target: T2, USP38 (UniProt Q8NB14)
T2 sequence (whole entry): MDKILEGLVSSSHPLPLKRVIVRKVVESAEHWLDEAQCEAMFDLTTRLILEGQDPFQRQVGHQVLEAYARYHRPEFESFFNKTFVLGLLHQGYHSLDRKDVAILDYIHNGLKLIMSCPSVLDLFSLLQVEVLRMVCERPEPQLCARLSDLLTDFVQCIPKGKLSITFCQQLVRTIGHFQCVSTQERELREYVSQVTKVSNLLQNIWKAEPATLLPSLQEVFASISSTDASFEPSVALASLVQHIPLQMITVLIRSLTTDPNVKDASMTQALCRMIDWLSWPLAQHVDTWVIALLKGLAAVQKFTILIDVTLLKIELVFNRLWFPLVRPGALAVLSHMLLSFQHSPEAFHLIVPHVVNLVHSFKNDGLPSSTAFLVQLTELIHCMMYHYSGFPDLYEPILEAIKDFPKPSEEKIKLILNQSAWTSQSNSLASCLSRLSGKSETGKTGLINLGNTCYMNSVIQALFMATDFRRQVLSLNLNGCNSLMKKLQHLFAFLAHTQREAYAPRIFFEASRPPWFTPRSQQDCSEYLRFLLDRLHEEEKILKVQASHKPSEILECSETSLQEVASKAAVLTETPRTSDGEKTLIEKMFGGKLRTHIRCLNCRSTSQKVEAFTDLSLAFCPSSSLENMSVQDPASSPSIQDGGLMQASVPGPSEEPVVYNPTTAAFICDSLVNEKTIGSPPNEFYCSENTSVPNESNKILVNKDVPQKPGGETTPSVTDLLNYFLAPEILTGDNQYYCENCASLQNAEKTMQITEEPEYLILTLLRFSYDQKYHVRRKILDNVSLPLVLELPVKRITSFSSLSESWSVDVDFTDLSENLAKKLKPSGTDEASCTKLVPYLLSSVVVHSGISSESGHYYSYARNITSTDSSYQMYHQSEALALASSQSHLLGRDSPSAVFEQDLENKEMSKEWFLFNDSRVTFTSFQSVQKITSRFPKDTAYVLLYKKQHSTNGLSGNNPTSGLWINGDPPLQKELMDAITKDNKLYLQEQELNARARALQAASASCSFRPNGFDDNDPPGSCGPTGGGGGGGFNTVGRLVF
Method in brief: as §1

USP39 = biological target: T3, USP39 (UniProt Q53GS9)
T3 sequence (whole entry): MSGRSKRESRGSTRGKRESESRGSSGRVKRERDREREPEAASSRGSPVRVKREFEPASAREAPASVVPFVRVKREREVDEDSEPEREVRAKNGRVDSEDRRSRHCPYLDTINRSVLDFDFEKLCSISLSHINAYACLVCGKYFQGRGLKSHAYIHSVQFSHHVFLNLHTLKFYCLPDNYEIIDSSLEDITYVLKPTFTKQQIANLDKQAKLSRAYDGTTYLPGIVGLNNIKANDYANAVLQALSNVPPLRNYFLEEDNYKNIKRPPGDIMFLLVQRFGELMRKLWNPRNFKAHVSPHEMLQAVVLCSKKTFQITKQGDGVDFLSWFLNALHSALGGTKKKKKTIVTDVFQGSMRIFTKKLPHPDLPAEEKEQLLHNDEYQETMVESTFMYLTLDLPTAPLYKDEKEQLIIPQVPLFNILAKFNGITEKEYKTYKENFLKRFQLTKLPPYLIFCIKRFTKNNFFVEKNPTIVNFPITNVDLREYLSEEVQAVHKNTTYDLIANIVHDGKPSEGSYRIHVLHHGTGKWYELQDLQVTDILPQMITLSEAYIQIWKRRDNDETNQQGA
Method in brief: as §1

USP4 = biological target: T4, USP4 (UniProt Q13107)
T4 sequence (whole entry): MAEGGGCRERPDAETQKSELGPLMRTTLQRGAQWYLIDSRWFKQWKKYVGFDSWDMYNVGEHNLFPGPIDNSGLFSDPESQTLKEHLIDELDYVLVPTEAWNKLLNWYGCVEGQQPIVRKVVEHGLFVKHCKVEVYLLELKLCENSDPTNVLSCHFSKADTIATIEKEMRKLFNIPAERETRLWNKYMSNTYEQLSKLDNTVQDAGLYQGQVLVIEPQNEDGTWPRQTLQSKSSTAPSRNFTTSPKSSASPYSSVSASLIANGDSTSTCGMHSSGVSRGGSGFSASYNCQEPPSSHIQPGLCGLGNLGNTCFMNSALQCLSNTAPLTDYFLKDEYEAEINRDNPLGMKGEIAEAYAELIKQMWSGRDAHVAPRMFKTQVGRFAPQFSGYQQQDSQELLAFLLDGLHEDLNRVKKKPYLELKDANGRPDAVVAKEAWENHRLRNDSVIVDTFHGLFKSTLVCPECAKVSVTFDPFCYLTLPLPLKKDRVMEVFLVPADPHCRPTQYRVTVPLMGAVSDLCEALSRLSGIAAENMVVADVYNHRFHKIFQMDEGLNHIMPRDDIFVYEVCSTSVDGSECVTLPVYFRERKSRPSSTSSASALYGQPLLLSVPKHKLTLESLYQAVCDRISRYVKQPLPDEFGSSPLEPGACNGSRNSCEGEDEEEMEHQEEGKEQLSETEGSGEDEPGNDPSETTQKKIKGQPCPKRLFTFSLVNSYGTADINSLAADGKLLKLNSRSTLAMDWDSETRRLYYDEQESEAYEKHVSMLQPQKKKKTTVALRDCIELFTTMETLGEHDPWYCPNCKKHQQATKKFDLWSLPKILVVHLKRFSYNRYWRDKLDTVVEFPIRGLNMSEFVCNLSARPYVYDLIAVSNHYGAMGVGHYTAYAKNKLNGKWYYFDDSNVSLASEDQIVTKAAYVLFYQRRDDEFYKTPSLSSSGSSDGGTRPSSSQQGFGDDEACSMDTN
Method in brief: as §1

Measured: log2 ratio of Biotin-Ahx-Ub-VS probe labelling

Sequence of USP34 (Q70CQ2 whole entry, the tested form may be a part): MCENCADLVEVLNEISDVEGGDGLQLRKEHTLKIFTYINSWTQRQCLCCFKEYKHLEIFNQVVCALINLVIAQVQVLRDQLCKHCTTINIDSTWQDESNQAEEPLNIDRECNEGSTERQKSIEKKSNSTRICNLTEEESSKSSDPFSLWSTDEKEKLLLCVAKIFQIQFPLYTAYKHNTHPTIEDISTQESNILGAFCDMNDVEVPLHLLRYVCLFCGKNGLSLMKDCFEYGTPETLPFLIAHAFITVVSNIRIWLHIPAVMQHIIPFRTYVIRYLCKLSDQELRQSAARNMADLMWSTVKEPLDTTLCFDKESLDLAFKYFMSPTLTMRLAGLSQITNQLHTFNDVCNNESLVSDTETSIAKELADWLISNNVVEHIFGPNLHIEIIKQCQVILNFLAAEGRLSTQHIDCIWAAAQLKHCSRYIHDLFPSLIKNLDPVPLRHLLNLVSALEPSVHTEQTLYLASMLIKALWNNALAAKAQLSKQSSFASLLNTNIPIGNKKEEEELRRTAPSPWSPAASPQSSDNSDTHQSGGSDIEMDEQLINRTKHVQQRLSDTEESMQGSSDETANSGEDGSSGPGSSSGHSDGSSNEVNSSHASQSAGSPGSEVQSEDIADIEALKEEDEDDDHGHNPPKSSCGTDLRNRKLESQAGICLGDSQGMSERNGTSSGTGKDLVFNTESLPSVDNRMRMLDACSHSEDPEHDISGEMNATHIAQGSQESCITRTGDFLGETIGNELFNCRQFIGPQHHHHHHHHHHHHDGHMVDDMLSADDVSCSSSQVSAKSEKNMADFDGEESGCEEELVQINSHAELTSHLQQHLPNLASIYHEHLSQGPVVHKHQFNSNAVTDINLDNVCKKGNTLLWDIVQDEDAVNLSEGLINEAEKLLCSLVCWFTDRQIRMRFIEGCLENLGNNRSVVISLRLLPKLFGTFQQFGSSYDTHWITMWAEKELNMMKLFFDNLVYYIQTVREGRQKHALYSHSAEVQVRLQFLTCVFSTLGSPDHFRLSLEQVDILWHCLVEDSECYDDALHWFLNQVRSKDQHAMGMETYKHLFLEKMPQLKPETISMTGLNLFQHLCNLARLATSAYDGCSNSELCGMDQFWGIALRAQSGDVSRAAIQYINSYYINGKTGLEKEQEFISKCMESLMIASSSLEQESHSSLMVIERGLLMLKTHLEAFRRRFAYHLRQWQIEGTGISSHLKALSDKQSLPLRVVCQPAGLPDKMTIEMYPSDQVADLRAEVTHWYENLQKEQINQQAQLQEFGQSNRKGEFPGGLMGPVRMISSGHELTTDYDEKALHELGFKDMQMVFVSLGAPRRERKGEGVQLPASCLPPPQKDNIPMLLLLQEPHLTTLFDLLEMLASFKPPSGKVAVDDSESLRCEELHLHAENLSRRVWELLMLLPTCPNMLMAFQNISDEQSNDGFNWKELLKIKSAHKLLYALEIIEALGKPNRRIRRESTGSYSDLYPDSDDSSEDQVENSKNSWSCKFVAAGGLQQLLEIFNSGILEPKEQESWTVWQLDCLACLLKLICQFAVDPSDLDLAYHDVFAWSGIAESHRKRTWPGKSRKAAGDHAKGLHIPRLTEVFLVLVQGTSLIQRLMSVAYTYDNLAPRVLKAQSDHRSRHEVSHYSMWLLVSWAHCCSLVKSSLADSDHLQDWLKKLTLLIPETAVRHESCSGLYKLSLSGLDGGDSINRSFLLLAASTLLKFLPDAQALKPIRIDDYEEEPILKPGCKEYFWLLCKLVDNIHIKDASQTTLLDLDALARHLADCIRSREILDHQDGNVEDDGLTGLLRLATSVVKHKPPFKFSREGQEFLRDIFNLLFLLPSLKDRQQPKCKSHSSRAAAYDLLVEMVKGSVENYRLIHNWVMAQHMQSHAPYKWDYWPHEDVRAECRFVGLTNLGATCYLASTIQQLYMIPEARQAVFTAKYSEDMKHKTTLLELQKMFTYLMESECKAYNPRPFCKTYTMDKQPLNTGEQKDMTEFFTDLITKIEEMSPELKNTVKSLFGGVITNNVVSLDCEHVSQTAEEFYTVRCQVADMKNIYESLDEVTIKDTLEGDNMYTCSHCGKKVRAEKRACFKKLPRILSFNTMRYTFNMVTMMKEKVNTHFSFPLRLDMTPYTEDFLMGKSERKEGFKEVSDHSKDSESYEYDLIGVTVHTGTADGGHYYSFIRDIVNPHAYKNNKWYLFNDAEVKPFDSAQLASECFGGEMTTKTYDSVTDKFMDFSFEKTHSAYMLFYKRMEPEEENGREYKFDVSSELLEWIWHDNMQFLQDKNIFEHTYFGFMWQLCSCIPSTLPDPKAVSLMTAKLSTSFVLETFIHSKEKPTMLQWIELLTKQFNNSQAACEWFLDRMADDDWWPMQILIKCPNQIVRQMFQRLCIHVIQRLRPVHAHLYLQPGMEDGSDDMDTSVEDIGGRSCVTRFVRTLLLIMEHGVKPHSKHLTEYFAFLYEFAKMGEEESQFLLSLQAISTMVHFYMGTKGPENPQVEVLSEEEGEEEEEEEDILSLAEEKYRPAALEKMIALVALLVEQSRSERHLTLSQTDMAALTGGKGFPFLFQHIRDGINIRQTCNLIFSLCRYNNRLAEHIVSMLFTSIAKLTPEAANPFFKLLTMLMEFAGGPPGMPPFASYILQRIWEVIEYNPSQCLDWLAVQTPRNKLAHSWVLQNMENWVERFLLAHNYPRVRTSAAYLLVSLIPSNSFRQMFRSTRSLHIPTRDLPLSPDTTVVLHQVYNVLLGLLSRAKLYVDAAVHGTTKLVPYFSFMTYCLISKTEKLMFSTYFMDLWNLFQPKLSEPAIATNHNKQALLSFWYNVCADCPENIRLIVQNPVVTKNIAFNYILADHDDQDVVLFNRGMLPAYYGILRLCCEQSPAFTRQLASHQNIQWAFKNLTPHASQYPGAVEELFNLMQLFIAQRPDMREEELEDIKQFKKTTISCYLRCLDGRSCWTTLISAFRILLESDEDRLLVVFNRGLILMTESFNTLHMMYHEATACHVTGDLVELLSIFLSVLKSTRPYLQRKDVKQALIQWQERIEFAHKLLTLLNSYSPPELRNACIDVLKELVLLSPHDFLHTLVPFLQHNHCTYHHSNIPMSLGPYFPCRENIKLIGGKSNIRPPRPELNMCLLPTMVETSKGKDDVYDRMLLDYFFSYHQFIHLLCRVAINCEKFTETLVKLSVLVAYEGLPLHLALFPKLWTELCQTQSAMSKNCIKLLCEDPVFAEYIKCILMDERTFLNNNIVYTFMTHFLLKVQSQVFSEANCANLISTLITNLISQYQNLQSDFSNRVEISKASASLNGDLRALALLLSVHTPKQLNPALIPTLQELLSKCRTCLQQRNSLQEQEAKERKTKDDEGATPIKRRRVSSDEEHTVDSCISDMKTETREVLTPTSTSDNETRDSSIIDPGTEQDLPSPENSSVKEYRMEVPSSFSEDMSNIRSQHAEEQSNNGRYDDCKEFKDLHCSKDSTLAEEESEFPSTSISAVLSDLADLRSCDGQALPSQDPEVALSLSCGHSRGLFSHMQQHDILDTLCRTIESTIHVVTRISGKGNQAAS

O=C(CCl)NCCC1=CCCCC1
inactive: USP34 0.0934 | USP36 -0.119 | USP38 -0.0475 | USP39 0.131 | USP4 0.0999
